Compound activity from PubChem.
HCMV inh: qHTS Assay for inhibitors of the human cytomegalovirus (HCMV) | activity change, negative = inhibition, % at 57.5 µM | actives 4.5% (n = 410,000) | AID 1259415, 2018 | HFF cells, HCMV-luciferase reporter, 72 h; hits give low values; in the data active = activity change below about -60%; inconclusive = no clear call, values can overlap the other calls; inactive = above about -39%
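Screen run at 2 compound doses on HFFs infected with reporter HCMV, MOI 1 PFU/cell. Luciferase activity from cell lysates at 72 h post infection gave inhibition relative to buffer-only and Salinomycin wells.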
Pf growth 96h: Primary qHTS for delayed death inhibitors of the malarial parasite plastid, 96 hour incubation; P. falciparum luciferase reporter growth, 96 h; Potency, µM (doses to about 28.7 µM), usual class: inhibitors; actives 6.9% (n = 320,000); AID 504834, 2011
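Two-generation exposure (96 h) targets delayed-death phenotype. Reporter parasites carrying integrated firefly luciferase, in red cells at 2% hematocrit and 0.05% parasitemia final, kept at 37 C, 5% CO2; luminescence loss indicates inhibition.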
Shiga toxin inh: A qHTS for Small Molecule Inhibitors of Shiga Toxin. actives 9.2% (n = 290,000). Vero cells, Shiga toxin protein synthesis inhibition reporter. inhibition, % at 38.7 µM; in the data active = inhibition mostly above about 28%, no sharp cut-off; inactive = mostly below about 43%
Pf growth 48h: Primary qHTS for delayed death inhibitors of the malarial parasite plastid, 48 hour incubation. P. falciparum luciferase growth in erythrocytes, 48 h. Potency, µM (top dose mostly 28.7 µM), actives largely listed as inhibitors. actives 5.9% (n = 310,000). AID 504832, 2011
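Here the parasites carry a stable luciferase gene and grow inside erythrocytes in Albumax-based RPMI medium with compound for one erythrocytic cycle. Activity is scored as loss of luminescent signal.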
Cycloheximide cs: Cycloheximide Counterscreen for Small Molecule Inhibitors of Shiga Toxin | max response, % | cell reporter, cycloheximide protein synthesis inhibition counterscreen | actives 12% (n = 300,000) | AID 2314, 2010; in the data active = max response mostly above about 13%, no sharp cut-off; inactive = mostly below about 14%; note: read at 38.3 µM for the half of the compounds with a filed dose
Each line names hits and unclear results; the compound was inactive in the other large screens. The list is not random: actives were taken first. Their share in the collection is about 20%. Unless noted, calls come from the whole dose curve; as a rule, active = well fitted inhibition curve with a large enough effect; inconclusive = small, poorly fitted or top-dose-only effect, or another doubt; inactive = no such curve, though single readings can be large or run the other way.

O=C(Nc1ccc(C(=O)OC[C@@H]2CCCN3CCCC[C@H]23)cc1)c1cccc(Br)c1	Pf growth 96h 2.6µM, Pf growth 48h 1.9µM
Cc1c(C(=O)OCC(=O)Nc2ccc3c(c2)OCO3)cccc1[N+](=O)[O-]	none
O=C(CCS(=O)(=O)c1cccs1)N1CCN(c2ccc(F)cc2)CC1	Shiga toxin inh 79, Cycloheximide cs 41
CC(C)(C)c1ccc(C(=O)NCC(=O)N2CCC3(CC2)NCCc2[nH]cnc23)cc1	none
CCCS(=O)(=O)NC(=O)C1(C)CCCN(C(=O)c2c(F)ccc(C)c2F)C1 (configuration not stated)	none (no result: Pf growth 96h, Shiga toxin inh, Pf growth 48h, Cycloheximide cs)
O=C(NCc1ccc2c(c1)OCO2)C(=O)Nc1ccccc1	Shiga toxin inh 90.5, Cycloheximide cs 22.1
Cc1oc(-c2cccc(F)c2)nc1CN1CCCCC1CCc1ccccn1 (configuration not stated)	Pf growth 96h inconclusive, Pf growth 48h 13.1µM
O=C(CCN1CCc2ccccc2C1)Nc1ccccc1	Pf growth 48h inconclusive
CCCC1CCC(c2nc(-c3cccnc3)no2)CC1 (configuration not stated)	Cycloheximide cs 61.8
CCOC(=O)c1cnc2c(-c3ccccc3)cnn2c1C	Shiga toxin inh 91.2, Cycloheximide cs 39.1
COc1cccc(/C=N/n2c(=S)n(C)c3ccccc32)c1OC	none (no result: Pf growth 96h)
COc1ccc(CC(=O)Nc2ccc3c(c2)CCC3)cc1	none
O=C(c1ccco1)N(Cc1cccnc1)C(c1ccccc1)c1nc2ccccc2[nH]1 (configuration not stated)	none (no result: Pf growth 96h, Shiga toxin inh, Pf growth 48h, Cycloheximide cs)
CC(NC(=O)c1ccccc1Cl)C1CC2CCC1C2 (configuration not stated)	none
CC(C)(C)NC(=O)C(c1ccncc1)N(C(=O)Cn1nnc(-c2ccc(F)cc2)n1)c1ccccc1 (configuration not stated)	none
CC(=O)NCCNC(=O)CCCc1nnc2n(CCC(C)C)c(=O)c3sccc3n12	none (no result: Pf growth 96h, Shiga toxin inh, Pf growth 48h, Cycloheximide cs)
Cc1ccc(CCN2CC(C(=O)NCCCN3CCCCC3)CC2=O)cc1 (configuration not stated)	Pf growth 96h 7.4µM
O=C(NCC1CC1)c1cnc(N2CCN(Cc3cccc(F)c3)C2=O)s1	HCMV inh -99 (no result: Pf growth 96h, Shiga toxin inh, Pf growth 48h, Cycloheximide cs)
COC(=O)[C@@]1(Cc2ccc(OC)cc2)[C@@H]2C(=CC(=O)[C@H]2CC(=O)C(=O)N2CCCC2)CN1C(=O)c1ccccc1	Pf growth 96h inconclusive, Pf growth 48h 10.4µM (no result: HCMV inh)
Cc1c(-c2nc(N)nc(Nc3ccc(F)cc3)n2)oc2ccccc12	Pf growth 96h inconclusive, Shiga toxin inh 84, Pf growth 48h inconclusive, Cycloheximide cs 22
Cc1cc(NCCN2CCOCC2)n2ncc(-c3ccccc3)c2n1	Shiga toxin inh 41, Cycloheximide cs 28
CCNc1nc(NCC)n2c(SCC(=O)N(CC)C3CCCCC3)nnc2n1	Pf growth 96h 7.4µM, Pf growth 48h inconclusive
CN(Cc1ccccc1)S(=O)(=O)c1nnc(NC(=O)c2ccccc2Cl)s1	none (no result: Pf growth 96h, Shiga toxin inh, Pf growth 48h, Cycloheximide cs)
Cc1occc1-c1nnc(SCC(=O)N2CCN(c3ccccc3F)CC2)n1C	Pf growth 96h 3.7µM
Cc1ccc(NC(=O)C(OC(=O)c2ccccc2Cl)c2ccccc2)cc1Cl (configuration not stated)	HCMV inh inconclusive
CSCC[C@@H]1NC(=O)[C@@H](NC(=O)[C@H](CCCNC(=N)N)NC(=O)[C@H](CC(C)C)NC(=O)[C@H](CCSC)NC(=O)[C@H](CC(=O)O)NC(=O)[C@H](Cc2ccccc2)NC(=O)[C@@H](N)CC(=O)O)CSSC[C@@H](C(=O)N[C@@H](Cc2c[nH]c3ccccc23)C(=O)N[C@@H](CCC(N)=O)C(=O)N[C@@H](Cc2ccc(O)cc2)C(=O)O)NC(=O)[C@@H]2CCCN2C(=O)[C@H](CCCNC(=N)N)NC(=O)[C@H](Cc2ccccc2)NC(=O)[C@H](C(C)C)NC(=O)[C@H](CCCNC(=N)N)NC(=O)CNC(=O)[C@H](CC(C)C)NC1=O	none (no result: HCMV inh, Pf growth 96h, Pf growth 48h)
COc1cc(NC(=O)c2csc(-c3ccncc3)n2)cc(C(=O)Nc2cccc(C(F)(F)F)c2)c1	Pf growth 96h 5.22µM, Pf growth 48h inconclusive
O=C(CN1CCN(CCC(=O)Nc2ccccc2F)CC1)Nc1ccc(Cl)cc1	Pf growth 48h inconclusive
C/C=C/c1cc(CN2CCN(c3ccccc3)CC2)c(O)c(OC)c1	HCMV inh inconclusive, Pf growth 96h 1.65µM, Pf growth 48h 1.31µM
CCCCN1CC(COCc2ccccc2)Oc2cccc(N3CCCC3)c2S1(=O)=O (configuration not stated)	none (no result: Pf growth 96h, Shiga toxin inh, Pf growth 48h, Cycloheximide cs)
Cc1ccccc1C(=O)NC1CC2CCCC(C1)N2Cc1ccc(Cl)cc1 (configuration not stated)	none
Cc1c(C(O)CN2CCN(Cc3ccc4c(c3)OCO4)CC2)c2ccccc2n1C (configuration not stated)	Pf growth 96h inconclusive, Pf growth 48h inconclusive
COC(=O)c1cc(S(=O)(=O)N2CCC(c3cc(OC)ccc3OC)C2)c[nH]1 (configuration not stated)	HCMV inh inconclusive, Pf growth 96h 13µM
Cc1noc(C)c1CSCC(=O)Nc1cc(Cl)ccc1N1CCOCC1	Pf growth 96h inconclusive
Cn1nc(C(=O)NCC2CCCO2)c2ccccc2c1=O (configuration not stated)	none (no result: Pf growth 96h)
COC(=O)c1cccc(NC(=O)c2cccnc2)c1	none
CC(C)Cc1nnc(NC(=O)CCC(=O)NC2CCCCC2)s1	Pf growth 96h inconclusive
CCOC(=O)CCCn1ncn2c(cc3occc32)c1=O	Pf growth 96h inconclusive, Cycloheximide cs 55 (no result: Pf growth 48h)
Cc1cnc(NC(=O)C2(c3ccccc3)CC2)s1	HCMV inh inconclusive, Shiga toxin inh 74.0, Cycloheximide cs 20.0
Cn1ncc(N=Cc2ccccc2)c1C(N)=O	Pf growth 96h inconclusive
Cc1ccc(C2=C/C(=C/c3cccs3)C(=O)O2)cc1	Pf growth 96h inconclusive, Cycloheximide cs 22
Cc1ccc(C)c(N2CCN(C(=O)CCCOc3cc(=O)n(C)c4ccccc34)CC2)c1	Pf growth 48h inconclusive (no result: Pf growth 96h)
Cn1ncc2cc(NC(=S)NC(=O)c3ccccc3)ccc21	Shiga toxin inh 86, Cycloheximide cs 43
NC(=O)N/N=C/C=C/c1ccccc1	Pf growth 96h inconclusive
O=C(CSc1nnc(-c2ccco2)o1)c1ccccc1Cl	Cycloheximide cs 17
CN(C)C1=NC[C@H](Cc2ccccc2)N1CCCC1CCCCC1	Pf growth 96h 5.2µM, Pf growth 48h 7.4µM (no result: Shiga toxin inh, Cycloheximide cs)
COc1ccc(-c2nnc(SCC#N)o2)cc1	Cycloheximide cs 14.6
Cc1nc(C(F)(F)F)ccc1C(=O)N1CCCC1(C)C(=O)NCC(C)C (configuration not stated)	none (no result: Pf growth 96h, Shiga toxin inh, Pf growth 48h, Cycloheximide cs)
COc1ccc(NC(=O)Nc2cc(C)ccc2OC)cc1	Cycloheximide cs 24
CCCCNC(=O)CSc1cc(=O)n(C)c2ccccc12	Pf growth 96h 0.21µM
O=C(CSCc1ccccc1)N=Nc1c(O)[nH]c2ccccc12	Cycloheximide cs 27.4
O=S(=O)(NCc1ccccn1)c1ccc(Cl)c(C(F)(F)F)c1	none
Cc1ccc2nc(-c3cccnc3)oc2c1	Shiga toxin inh 131, Cycloheximide cs 47 (no result: Pf growth 96h)
CC(C)(C)c1ccccc1OCC(=O)Nc1ccccc1C(=O)NCc1cccnc1	HCMV inh inconclusive, Pf growth 48h inconclusive
CCOC(=O)C1CCN(C(=O)CSc2cc(=O)n(CC)c3ccccc23)CC1	Pf growth 96h 0.0033µM
COc1cc(C(=O)OCC(=O)c2c[nH]c3ccccc23)ccc1OCC(=O)N1CCOCC1	HCMV inh -64, Pf growth 96h inconclusive, Pf growth 48h inconclusive
